Sm TGR inh = S. mansoni TGR enzyme inhibition. Q962Y6. purified TGR, DTNB reduction, TNB absorbance 405 nm. Potency, µM (top dose mostly 114 µM), inactives show at the highest dose activity change, negative = inhibition, usual class: inhibitors. 360,000 tested, 3% active. AID 485364; also: potency is read from the fitted curve at half-maximal effect; % is scaled to controls: 0 for no effect and ±100 for the full control effect; nearly all actives have a fitted effect of over 60% in size
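TGR 20 nM + NADPH 100 uM (dispensed conc.), cpd preinc 15 min RT; start with NADPH (500 uM addition) then DTNB (15 mM addition). Kinetic TNB absorbance, 405 nm filter. Four-parameter Hill fit across titration.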
Pf growth 96h = P. falciparum growth inhibition at 96 hours | P. falciparum luciferase reporter growth, 96 h | Potency, µM (highest dose often 28.7 µM), for the others: at the top dose activity change, negative = inhibition, most hits filed as inhibitors | 320,000 tested, 6.9% active | AID 504834; also: potency is read from the fitted curve at half-maximal effect; % is scaled to controls: 0 for no effect and ±100 for the full control effect
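Luminescence readout: decreased luciferase signal marks inhibited growth of reporter-expressing P. falciparum in infected red cells (2% hematocrit, 0.05% parasitemia final), exposed to compound two generations (96 h, 37 C, 5% CO2).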
Pf growth 48h = inhibits P. falciparum growth in the first generation, 48 h; P. falciparum luciferase growth in erythrocytes, 48 h; Potency, µM (titrated, usually from 28.7 µM), inactives show at the top dose activity change, negative = inhibition, most hits filed as inhibitors; 310,000 tested, 5.9% active; AID 504832; also: potency is read from the fitted curve at half-maximal effect; % is scaled to controls: 0 for no effect and ±100 for the full control effect
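Here the parasites carry a stable luciferase gene and grow inside erythrocytes in Albumax-based RPMI medium with compound for one erythrocytic cycle. Activity is scored as loss of luminescent signal.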
Cycloheximide cs = counter-screen for Shiga toxin inhibitors: cycloheximide protein synthesis inhibition; 300,000 tested, 12% active; max response, %; cell reporter, cycloheximide protein synthesis inhibition counterscreen; in the data active = max response mostly above about 13%, no sharp cut-off; inactive = mostly below about 14%; also: read at 38.3 µM for the half of the compounds with a filed dose; 0% is about no effect
NS1 function inh = blocks influenza NS1 protein function. Potency, µM (highest dose often 46.1 µM), for the others: top-dose activity, positive = more growth. 270,000 tested, 0.4% active; calls by dose curve; also: potency is read from the fitted curve at half-maximal effect; actives are rising curves; nearly all actives have a fitted effect of over 50% in size
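Growth recovery, yeast-based: influenza A NS1 expressed in S. cerevisiae causes slow growth, and suppressors are detected by OD600. The parent strain without NS1 is used as positive control.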
Shiga inhibitor = Shiga toxin inhibition; Vero cells, Shiga toxin protein synthesis inhibition reporter; inhibition, % at 38.7 µM; 290,000 tested, 9.2% active; AID 2315; in the data active = inhibition mostly above about 28%, no sharp cut-off; inactive = mostly below about 43%; also: 0% is about no effect
* hit, by the source's call; ? = inconclusive; · = not tested or not shown; + = active, no number; [ ] = dose if it differs, or a comment. An excerpt weighted towards active compounds, which were near 21% of everything screened. Unless noted, calls follow the shape of the dose curve; as a rule, active = well fitted curve in the direction sought with a large enough effect; inconclusive = small, poorly fitted or top-dose-only effect, or another doubt; inactive = no such curve, though single readings can be large; an effect the other way counts as inactive or inconclusive.

SMILES	Sm TGR inh	Pf growth 96h	Pf growth 48h	Cycloheximide cs	NS1 function inh	Shiga inhibitor
CCCSCCCNC(=O)c1ccccc1NC(=O)C1=CSCCO1	-1%	13µM*	-30%	-3	-17%	-8
Cc1cn(C)c(CC(=O)N2CCN(c3ccc(F)cc3)CC2)c1C(=O)O	-3%	·	·	·	·	·
CCCNC(=O)CS(=O)(=O)Cc1nc(-c2cccc(OC)c2)oc1C	22µM*	-8%	11%	-4	-11%	16
O=C1NC(=S)S/C1=C\c1ccc(SCc2ccccc2)o1	?	?	13%	-3	6%	-8
COc1ccc(C(=O)CN2C(=O)NC3(CCc4ccccc43)C2=O)cc1 (stereo not drawn)	0%	0%	81%	1	5%	4
CCOc1ccccc1OCC(=O)Nc1cccc(S(=O)(=O)NC2=NCCCCC2)c1	3%	?	?	·	·	·
O=C(c1cnn2c(C(F)F)cc(-c3ccccc3)nc12)N1CCN(Cc2ccc3c(c2)OCO3)CC1	-28%	?	4.7µM*	-5	-4%	-11
CCS(=O)(=O)N1CCN(C(=O)c2ccco2)CC1	35%	·	5%	0	0%	-17
O=C(CN1CCCC1c1cccs1)Nc1cccc(S(=O)(=O)N2CCCC2)c1 (stereo not drawn)	2%	?	?	·	·	·
Cc1onc(-c2ccccc2)c1C(=O)OCC(=O)Nc1ccc(OC(F)(F)F)cc1	-3%	10%	?	·	·	·
O=C(NCc1ccccc1)c1ccc2ccccc2n1	-1%	39%	8%	-2	-14%	17
CCN(CC)c1ccc(C=C2C(=O)N(C)C(=S)N(C)C2=O)o1	45µM*	19%	34%	-1	6%	15
CC(=O)Nc1ccc(S(=O)(=O)N2CCN(c3nnnn3-c3ccccc3)CC2)cc1	21%	69%	-26%	-1	6%	4
CCN(CC)c1ccc(N=Cc2ccccc2[N+](=O)[O-])cc1	?	-104%	2.3µM*	-2	-3%	12
CN(CCCN1CCOCC1)C(=O)c1cc(COc2cccc(C(F)(F)F)c2)on1	-8%	-11%	15%	-2	1%	8
N/C(=C\C(=O)c1cc(Cl)ccc1O)C(Cl)(Cl)Cl	?	10µM*	2.9µM*	13*	-61%	24
CCCC(C)C(=O)Nc1ccc2c(c1)OCCO2 (stereo not drawn)	-6%	-5%	74%	50*	5%	86*
Cc1ccc(S(=O)(=O)N2CCN(C(=O)N3CCCC3)CC2)cc1	-1%	-8%	-4%	-1	-2%	3
Cc1cccc(COc2ccccc2C(=O)N(C)CC(=O)Nc2cccc(F)c2)c1	-4%	4.1µM*	?	·	·	·
Cc1cccc2sc(NNC(=O)c3cc(=O)c4ccccc4o3)nc12	4%	?	?	13*	8%	31*
CCOc1ccc(N(CC(=O)Nc2cc(C)cc(C)c2)S(C)(=O)=O)cc1	0%	4%	18%	59*	2%	75*
Cc1ccc(S(=O)(=O)CCC(=O)Nc2cccc(Cl)c2)cc1	-28%	22%	1%[0.00184 µM]	-4	-3%	-8
CCN(Cc1ccncc1)C(=O)CCc1nnc(CCC2CCCCC2)o1	13%	?	?	23*	1%	39*
COc1ccccc1Nc1nc(Cl)c(C=O)s1	-2%	-19%	?	48*	·	80
Cc1ccccc1OCC(=O)N1CCCCCCC1	0%	?	-3%	2	0%	28
SMILES	Sm TGR inh	Pf growth 96h	Pf growth 48h	Cycloheximide cs	NS1 function inh	Shiga inhibitor
Cn1cc([N+](=O)[O-])c(C(=O)NC2CCCCCC2)n1	0%	?	-1%	0	10%	-5
Cc1ccc2cc(C(c3nnnn3C3CCCC3)N3CCOCC3)c(=O)[nH]c2c1C (stereo not drawn)	5%	0%	?	-5	-9%	-6
O=C(NCC1CC1)c1onc(CSc2nc3ccccc3[nH]2)c1C(=O)NCC1CC1	-16%	10µM*	?	-1	13%	-5
CCOC(=O)c1csc(NC(=O)C(C)(C)C)n1	6%	50%	·	0	2%	35
COc1cccc(C(C)NC(=O)Cc2cccs2)c1 (stereo not drawn)	10%	?	10%	-1	20%	-3
O=C1Nc2ccccc2Nc2ccccc21	-6%	38%	·	-3	-2%	-5
COc1cccc(NC(=O)CN(C)C(=O)CCSc2ccc(C)cc2)c1	0%	-12%	10µM*	·	·	·
CCCCN(C(=O)CSc1nnc(-c2ccc(Cl)cc2)o1)c1c(N)n(CC(C)C)c(=O)[nH]c1=O	0%	?	13µM*	·	·	·
O=C(NNc1nc2c(F)cccc2s1)c1cc(=O)c2ccccc2o1	10%	43%	32%	13	-12%	13
O=C(NCCCN1CCCC1=O)c1ccc(NS(=O)(=O)c2ccc(F)cc2)cc1	2%	?	8%	·	·	·
Clc1ccccc1Nc1c2c(nc3ncnn13)CCC2	0%	3.3µM*	12µM*	-3	-8%	-10
Cc1ccc(S(=O)(=O)N2CCCc3cc(NC(=O)c4c(F)cccc4F)ccc32)cc1	0%	14%	-13%	0	-13%	13
COc1ccc(NC(=O)C2CCC(C(C)(C)C)CC2)cc1S(=O)(=O)N1CCOCC1 (stereo not drawn)	40µM*	13µM*	?	·	·	·
C/C(CC(=O)Nc1cc(Cl)ccc1Cl)=N\NC(=O)c1ccco1	-2%	?	-10%	51*	10%	83*
COc1ccc(NC2=CC(=O)CC(c3ccccc3)C2)c(OC)c1 (stereo not drawn)	3%	?	?	37*	14%	28
CCOC(=O)c1ccc(Nc2nnc(C)c3ccccc23)cc1	?	-1%	-12%	20*	-40%	56*
Cc1cc(C(=O)OCC(=O)NCc2ccco2)c(C)n1-c1ccc(F)cc1	?	?	8.3µM*	14	-17%	22
O=C(CCCCCn1c(=O)[nH]c2ccsc2c1=O)N1CCCCC1	2%	?	12µM*	-1	-9%	1
COc1ccc(CCNC(=O)CSc2ccc(-c3ccncc3)nn2)cc1	0%	31%	-29%	8	2%	-6
Cc1cc(C)n(-c2nc3c(c(=O)n(Cc4ccc(Cl)c(Cl)c4)c(=O)n3C)n2C)n1	·	·	·	·	11%	·
CCOc1ccc(-n2c(C)cc(C(=O)CCl)c2C)cc1	4.5µM*	?	4%	14	·	-6
Cc1ccc(C(=O)N/N=C\c2sccc2C)cn1	4%	?	123%	34*	-3%	73*
CC(C)Cc1cc(CNC(=O)C2CCC(=O)N(Cc3cccc(C(F)(F)F)c3)C2)on1 (stereo not drawn)	-17%	?	1%	1	14%	13
O=C(O)C1=C[C@H](c2cccs2)C[C@H](OCc2ccc(CO)cc2)O1	35µM*	0%	0%	0	-1%	-5
Cc1ccc(N2C(=O)/C(=C/c3ccc(CN(CCC#N)S(C)(=O)=O)o3)C(=O)NC2=S)cc1	2.8µM*	?	24%	2	3%	-10
O=C(NCCC1=CCCCC1)c1ccc(F)cc1	-15%	-18%	179%	39*	-26%	+
